Mtb hypoxia inh: PubChem AID 1159583; M. tuberculosis hypoxia-regulated fluorescent reporter, fluorescence; 300,000 tested, 0.1% active; fluorescence inhibition, % (test concentration not listed); in the data active = fluorescence inhibition mostly above about 23%, no sharp cut-off; inactive = mostly below about 17%
ugtP null kill: growth inhibition of ugtP-null S. aureus, primary screen, RN4220 ugtP deletion, OD600. 16 h. growth inhibition, % (no concentration beside the values). 330,000 tested, 0.54% active; in the data active = growth inhibition above about 68%;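 note: plate controls were untreated wells for no effect and antibiotic for full effect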
Mtb bLac sens: beta-lactam sensitization of Mtb H37Rv, H37Rv; AID 434955, 2010; inhibition, % at 25 µM; 330,000 tested, 0.27% active; M. tuberculosis H37Rv growth with meropenem, percent inhibition; call rule not given here;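 note: growth measured after seven days incubation then overnight dye step; 0% = bacteria only wells and 100% = bacteria with antibiotic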
Sa RN4220 lethal: growth inhibition of S. aureus RN4220, primary screen, OD600; 330,000 tested, 0.33% active; AID 1259311, 2017; inhibition, % (no concentration beside the values); 16 h; in the data active = inhibition above about 85%;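 note: plate controls were untreated cells for no effect and reference antibiotic for full effect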
PriA SSB inh: inhibitors of Klebsiella pneumoniae PriA binding to SSB C-terminal tail, primary screen, biochemical, AlphaScreen | PriA–SSB C-terminal tail interaction (Klebsiella pneumoniae) | AlphaScreen SSBct-PriA binding, biotinylated peptide | inhibition, % at 33 µM | 430,000 tested, 0.6% active; in the data active = inhibition mostly above about 37%, no sharp cut-off; inactive = mostly below about 20%;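 note: plate controls were negative control peptide for no effect and reference peptide for full effect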
Active calls of the source: *; ? = inconclusive; · = not tested or not shown. Hits are enriched below; roughly 1% of the tested compounds scored in any of these assays.

SMILES	Mtb hypoxia inh	ugtP null kill	Mtb bLac sens	Sa RN4220 lethal	PriA SSB inh
CCCCCCCCCCCCCCCC[N+](C)(C)CC	18	100*	84	100*	-27
CCn1cc(CN2CCC(C(=O)Nc3cccc(-c4cccc(OC)c4)c3)CC2)cn1	0	1	-5	-1	-2
CN(C)c1cccc(NC(=O)CCc2ccccc2)c1	·	9	47	5	54*
CCn1cc(C(=O)O)c(=O)c2cc(F)c(N3CCN(C(=S)NC(=O)c4ccccc4Cl)CC3)cc21	8	100*	97	100*	6
CC1CCCN(C(=O)CSc2nnc(-c3ccc(O)cc3)o2)C1 (stereo not given)	18	5	100	1	-17
CCCc1ccc(Oc2cc(N3CCOCC3)nc(-c3ccccc3)n2)cc1	5	89*	?	-12	-11
CCOc1ccc2ccccc2c1C(=O)N1CCC(c2nn(C)c(=O)n2C2CC2)CC1	·	·	·	·	-4
Cc1ccc(NC(=O)c2ccc(Nc3c([N+](=O)[O-])cc([N+](=O)[O-])cc3[N+](=O)[O-])cc2)cc1	46*	49	100	62	-3
CCCN1CCCc2cc(CCNC(=O)c3ccccc3)ccc21	·	·	·	·	57
N#CC1=C(N)Oc2c(ccc3cccnc23)C1c1cccnc1 (stereo not given)	10	0	-3	0	88*
Nc1ccc(N=Nc2ccccc2)c(N)n1	11	-4	2	5	56*
Cc1nc2ccc(NC(=O)COc3cccc(C(F)(F)F)c3)cc2c(=O)n1-c1ccc(F)cc1	·	·	·	·	7
O=C(O)c1nc[nH]c1C(=O)O	·	·	·	·	85*
CCCOc1ccc(-c2nc(C#N)c(N3CCCC3)o2)cc1	·	·	·	·	61
Cc1cc(C)n(N=Cc2cc([N+](=O)[O-])ccc2O)c(=O)c1	-2	76	·	89*	0
Cc1cc(N2CCCCC2)nc(CNC(=O)Cn2cnc3ccccc32)n1	·	·	·	·	-6
Oc1ccc(CN2CCCc3ccccc32)c2cccnc12	·	1	73	-4	16
COc1ccc(OC)c2c(C)cc(N3CCCN(C)CC3)nc12	2	-11	-2	-6	44*
CCc1ccc(OCC(=O)NNC(=O)CSc2nnc(-c3ccc(C)cc3)n2C)cc1	1	2	-3	7	-28
O=C(CSc1nnc(-c2ccc3c(c2)OCO3)o1)Nc1ncc(C(F)(F)F)cc1Cl	3	97*	83	75	1
CCCCOc1ccc(C(=O)OC2CC(C)N(C)CC2C)cc1 (stereo not given)	15	98*	-1	5	-4
CC[C@@H](C(=O)Nc1cnc(OC)nc1)c1ccccc1	·	·	·	·	-8
O=C(NCCc1ccccc1)c1ccc(CS(=O)Cc2cccc(Cl)c2)o1 (stereo not given)	4	87*	1	-6	-4
CCC(NCC(O)COc1ccc(N(C)C(C)=O)cc1)C(=O)O (stereo not given)	·	·	·	·	7
COc1ccc(Cl)c2sc(N(CCN(C)C)C(=O)c3ccc4c(c3)OCCO4)nc12	17	-10	-11	-10	16
SMILES	Mtb hypoxia inh	ugtP null kill	Mtb bLac sens	Sa RN4220 lethal	PriA SSB inh
O=C(N/N=C\c1cccc2ccccc12)c1ccc(Br)cc1	·	·	·	·	-6
CCS(=O)(=O)c1ccc(CC(=O)Nc2nnc(-c3ccco3)o2)cc1	·	·	·	·	54*
Cc1ccc(-c2nnc(SCC#CCOC(=O)c3cccs3)o2)cc1	16	7	100	11	-50
Cc1ccc(NC(=O)c2ccc(Cl)c(S(=O)(=O)NCc3ccco3)c2)c(O)c1	-7	-3	-4	4	-9
CCOc1cc(C(=O)NCCc2ccc3c(c2)CCCN3C)cc(OCC)c1OCC	·	·	·	·	36*
COc1ccc(Cl)cc1NC(=O)C(C)OC(=O)Cn1cc(C(F)(F)F)ccc1=O (stereo not given)	27*	-2	2	2	-2
Cc1cc(C)nc(NC(N)=NCCc2ccccc2)n1	16	-4	·	7	-3
Cc1ccccc1-c1nc(C#N)c(N2CCCC(C)C2)o1 (stereo not given)	·	·	·	·	66*
CCCCN(C)S(=O)(=O)c1ccc(C(=O)Nc2nnc(-c3cccs3)o2)cc1	·	97*	94	104*	·
CS(=O)(=O)N1CC(C(=O)N2CCN(C(=O)c3ccco3)CC2)C1	·	·	·	·	80*
Brc1ccc2c(c1)OCCSCCOCCSCCO2	·	·	·	·	43*
N#C/C(=C\c1ccc([N+](=O)[O-])o1)c1nc2ccccc2[nH]1	·	100*	100	100*	-2
O=[N+]([O-])c1ccc(Cl)c(S(=O)(=O)NCCOc2cccc(C(F)(F)F)c2)c1	·	·	·	·	24
O=C(CSc1nnc(-c2ccc(F)cc2)o1)N1CCCCC1	46*	-6	76	2	-12
CCC1(CCC(C)C)SC(=N)NC1=O (stereo not given)	·	·	·	·	-3
Clc1ccc2c(NN=Cc3ccccc3Br)ccnc2c1	6	99*	·	98*	-1
CCCCCC(=O)N/N=C(\C)c1ccc(NC(=O)c2ccco2)cc1	·	·	-7	·	·
CC(C)(C)C1=Nn2c(nnc2-c2ccccc2F)SC1	9	3	·	3	0
Cc1ccccc1-n1nnnc1SCC(=O)NCc1ccco1	·	·	·	·	-2
CCN1CCCc2cc(CCNC(=O)Nc3ccccc3)ccc21	·	·	·	·	63*
O=C(CSc1ccc(-c2cccnc2)nn1)NCC1CCCO1 (stereo not given)	·	·	·	·	-18
Cc1ccc(NC(=O)C(OC(=O)c2ccc(NC(N)=O)cc2)c2ccccc2)cc1Cl (stereo not given)	14	100*	10	101*	-5
COc1ccc(-c2nc(C#N)c(N3CCN(c4ccccc4)CC3)o2)cc1	-6	-10	0	5	15
O=[N+]([O-])c1cccnc1S(=O)(=O)c1ccccc1	·	·	100	·	-13
O=S(=O)(NCC1CCCN1c1ccccc1)c1ccc(OC(F)(F)F)cc1 (stereo not given)	·	·	·	·	18
SMILES	Mtb hypoxia inh	ugtP null kill	Mtb bLac sens	Sa RN4220 lethal	PriA SSB inh
Cc1ccc(C2c3c(C)nn(-c4ccc([N+](=O)[O-])cc4)c3N=C3C(=O)Nc4ccccc4N32)cc1 (stereo not given)	40*	3	88	2	·
Cc1nc(NN=Cc2ccccn2)sc1C	11	4	·	9	11
CC1(C)C(=O)NCCN1C(=O)/C=C/c1cccs1	·	·	·	·	-21
Cc1ccc(C(=O)NCC(c2ccsc2)N2CCOCC2)cc1C (stereo not given)	·	·	·	·	-12
Cc1cc(=O)n2c(-c3cccc(NC(=O)Cc4ccc(F)cc4)c3)csc2n1	·	·	·	·	-5
O=C(NN=Cc1ccc([N+](=O)[O-])o1)c1cc2c(ccc3ccccc32)o1	-6	99*	·	98*	-8
CN(Cc1c(F)cccc1Cl)C(=O)c1ccc(COc2ccccc2)cc1	7	100*	-2	97*	-24
